In all, about 66,000 compounds went through this assay and about 720 (1.1%) were called active. Cut-off read from the data, not from the text of the source: active = normalised signal below about 0.5; inactive = the rest, inconclusive results apart. The list comes from a sample in which actives are over-represented; it also holds similar structures and randomly drawn compounds.
target: Chromobox protein homolog 7 (Homo sapiens) (UniProt O95931); assay: CBX7 chromodomain binding inhibitors, primary screen, biochemical, AlphaScreen (AID 1224903); settings: AlphaScreen His6-CBX7 / biotin-H3K27me3 peptide binding, stronger effect = lower value; z-score: measured here: z-score of CBX7 signal
Sequence (O95931 whole entry, looked up): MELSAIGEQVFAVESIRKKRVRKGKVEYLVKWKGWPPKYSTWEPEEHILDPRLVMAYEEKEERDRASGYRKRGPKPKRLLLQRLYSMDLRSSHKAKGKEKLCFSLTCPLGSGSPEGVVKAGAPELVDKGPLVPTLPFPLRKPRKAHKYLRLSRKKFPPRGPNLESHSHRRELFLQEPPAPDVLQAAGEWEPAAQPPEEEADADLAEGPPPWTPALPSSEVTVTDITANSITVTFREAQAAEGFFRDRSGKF

SMILES	normalised signal (fraction of DMSO)	z-score
Cc1ccc(Cn2nnc3c(=O)n(Cc4c(F)cccc4Cl)cnc32)cc1	0.864 (inactive)	-2.23
CCCCN(CC)CCCNC(=O)C1CCN(C(=O)c2cc3sccc3n2C)CC1	0.959 (inactive)	-0.744
CCN1CCN(c2ccc(Nc3nc(-c4ccccc4)c4cc(Cl)ccc4n3)cc2)CC1	0.231 (active)	-24.9
COc1ccc(CNc2ccc3c(c2)ncn3C(C)(C)C)c(OC)c1	0.589 (inactive)	-11.8
COc1ccc(N2CC(C(=O)Nc3ccc(C(C)C)cc3)CC2=O)cc1 (centres undefined)	1.06 (inactive)	0.0758
COCCN1Cc2cccc(C(=O)NC3CCCC3)c2C1=O	1.06 (inactive)	0.062
O=C(c1ccc(NC2=NC3CS(=O)(=O)CC3S2)cc1)N1CCN(C2CCCCC2)CC1 (centres undefined)	1.05 (inactive)	1.03
COc1ccc(CNc2nc(-c3ccccc3)cc(C(F)(F)F)n2)cc1	1.28 (inactive)	3.06
Cc1ccc(-c2nc(Nc3cccc(C(F)(F)F)c3)c3ccccc3n2)cc1	1.08 (inactive)	1.39
CCc1c(-c2ccccc2)nc2ccccc2c1C(=O)NCC1COc2ccccc2O1 (centres undefined)	0.762 (inactive)	-0.941
Cc1ccc(-c2nc3c(C)cccn3c2Nc2ccc3c(c2)OCCO3)cc1	0.63 (inactive)	-13.9
CCN1CCN(CCCNC(=O)c2ccc3c(c2)N(Cc2ccc(F)cc2)CCS3)CC1	0.904 (inactive)	-4.6
COc1ccc2c(c1OC)C(=O)N(c1ccc(O)cc1)C2	0.99 (inactive)	-0.11
COc1ccc(Cn2c(=O)c3cccnc3n(Cc3ccc(C)cc3)c2=O)cc1	1.11 (inactive)	1.94
Cc1cccc(C)c1NC(=O)C1(N(CCc2c[nH]c3ccccc23)C(=O)c2ccccc2F)CCCCC1	0.792 (inactive)	-3.78
CC(=O)Nc1ncc2c(n1)CC(c1cccs1)CC2=O (centres undefined)	0.997 (inactive)	-0.0863
COc1ccccc1NC(=O)c1c(NCc2ccncc2)sc2c1CCCC2	0.583 (inactive)	-5.84
CC1CCCCC1NS(=O)(=O)c1ccc2c(c1)CCN2C(=O)C1CCC1 (centres undefined)	0.937 (inactive)	-2.14
CCN(C(=O)Cc1nc(N)n[nH]1)C1(C(=O)Nc2ccc(C)cc2)CCCCC1	0.791 (inactive)	-3.79
CCOC(=O)c1cnc2c(C)cc(C)cc2c1Nc1ccc(N2CCOCC2)cc1	0.35 (active)	-16.2
CCCN1CCN(CCCNC(=O)CN2C(=O)COc3ccccc32)CC1	1.01 (inactive)	0.274
COCCNC(=O)c1ccc2c(c1)N=C(C)c1cc(Br)ccc1S2	0.995 (inactive)	-0.23

SMILES	normalised signal (fraction of DMSO)	z-score
O=C(CN1C(=O)COc2ccccc21)NCCN1CCc2ccccc2C1	1.06 (inactive)	1.85
Cc1cc(N2CCCCC2)nc2ccc(NC(=O)c3cnccn3)cc12	0.882 (inactive)	-2.15
CCn1cnc2cc(NCc3ccccn3)ccc21	0.316 (active)	-5.49
COc1ccc(OC)c(-c2nnc(SCC(=O)Nc3cc(C)on3)o2)c1	0.264 (active)	-15.1
CCOc1ccc2nc(C)cc(Nc3ccc(OC)c(OC)c3)c2c1	0.818 (inactive)	-2.64
CC1(C)C=c2c(nnc3ncnn23)=C(O)C1	0.00873 (active)	-15.7
CCNc1cc(Nc2ccccc2)c2c3c(onc13)-c1ccccc1C2=O	0.816 (inactive)	-3.56
CCN(C(=O)Cc1nc(N)n[nH]1)C1(C(=O)Nc2ccccc2)CCCCC1	0.201 (active)	-14.5
Cc1cccc(CCNC(=O)CN2CCN(Cc3ccc(F)cc3Cl)C2=O)c1	1.02 (inactive)	0.228
CCCCCCNC(=O)c1c[nH]c2ccc(S(=O)(=O)N(CC)c3cccc(C)c3)cc2c1=O	1.08 (inactive)	1.26
COc1ccc(-c2noc(N(C)CC(=O)N3CCN(C)CC3)n2)cc1	1.02 (inactive)	0.593
COc1ccc(-c2nc(-c3ccc(F)cc3)c(-c3ccc(F)cc3)[nH]2)cc1OC	0.322 (active)	-13.4
CC(=O)Nc1ccccc1-c1nc2ccccc2n(C)c1=O	1.23 (inactive)	3.65
O=C(CSCc1cnn(-c2ccccc2)c1-n1cccc1)NC1CC1	0.986 (inactive)	-0.615
COc1ccc(CCNC(=O)CSc2nc3ccccc3nc2Cc2ccc(F)cc2)cc1OC	0.48 (active)	-8.99
CCC(CO)NCC(O)COCc1ccc(Cl)cc1 (centres undefined)	1.05 (inactive)	0.823
Cc1cc(=O)n2nc(N3CCCC(C(=O)N4CCCCC4)C3)sc2n1 (centres undefined)	1.09 (inactive)	0.832
Cc1ccc(Nc2cc(C(=O)O)c3ccccc3n2)cc1	1.11 (inactive)	1.21
CCOC(=O)CNC(=O)c1cc2c(n(-c3ccc(C)cc3)c1=O)CCCC2=O	1.19 (inactive)	0.796
Cc1nc2cc(C(=O)NCc3ccc(F)cc3)ccc2n1-c1cccc(F)c1	0.995 (inactive)	-0.21
CC(=O)Nc1ccc(S(=O)(=O)NCc2ccc(C(=O)NCCc3ccc(C)cc3)cc2)cc1	1.42 (inactive)	1.84
CCc1ccc(NC(=O)Cn2c(SCc3cccc(F)c3)nc3ccncc32)cc1	1.06 (inactive)	0.594

SMILES	normalised signal (fraction of DMSO)	z-score
O=C(CCCN1C(=O)CSc2ncccc21)NC1CCN(Cc2ccccc2)CC1	1.02 (inactive)	0.27
Cc1ccc(C2CC(c3ccc(C)cc3)n3ncnc3N2)cc1 (centres undefined)	1.02 (inactive)	0.839
Cc1ccc(CNC(=O)c2c(-c3ccccc3)noc2C)cc1	1.03 (inactive)	0.952
COc1ccc2[nH]c(C)c(CCNS(=O)(=O)c3ccc(Cl)c(OC)c3)c2c1	0.845 (inactive)	-0.316
CCCn1cnc2cc(NCc3cc(OC)ccc3OC)ccc21	0.919 (inactive)	-2.03
CCCCc1ccc(NC(=O)CSc2nccn2-c2cccc(C)c2C)cc1	0.742 (inactive)	-0.258
COc1ccc(CCNC(=O)CSc2nc3ccccc3[nH]2)cc1OC	1.07 (inactive)	0.758
COc1ccc(S(=O)(=O)NCCc2c(C)[nH]c3ccc(C)cc23)cc1C	0.907 (inactive)	-1.43
COc1ccccc1NC(=O)c1c(NCc2cccs2)sc2c1CCCC2	0.467 (active)	-7.46
CCOC(=O)c1cc(-c2ccccc2)n(-c2cccc(C(=O)Nc3nccs3)c2)c1C	0.944 (inactive)	-1.01
CC1CCCCN1CCCNC(=O)C1CCC(=O)N1C1CCCC1 (centres undefined)	1.05 (inactive)	1.64
Cc1ccc(NC(=O)CCc2nnc3ccc(NCc4ccccc4Cl)nn23)cc1	0.916 (inactive)	-2.3
COCCN(CCOC)S(=O)(=O)c1ccc(C(=O)Nc2nnc(-c3cccs3)o2)cc1	0.698 (inactive)	-6.83
CCc1ccc(-n2cnc3cc(C(=O)NC4CCCC4)ccc32)cc1	0.805 (inactive)	-3.38
COc1ccc(-n2ccnc2SCC(=O)Nc2ccc(C)cc2)cc1	0.62 (inactive)	-0.504
O=C(NCCCc1ccccc1)c1ccc2c(c1)N(Cc1ccccc1)CCS2	0.992 (inactive)	-0.011
Cc1ccc(-c2nc3ncccc3o2)cc1NC(=O)c1ccc(Br)cc1	0.923 (inactive)	-0.643
CCN(CCNC(=O)Cn1nc(-c2ccc(Cl)cc2)ccc1=O)c1ccccc1	0.859 (inactive)	-7.3
O=C1C2C3C=CC(C4CC34)C2C(=O)N1Cc1cccnc1 (centres undefined)	0.934 (inactive)	-1.18
Cc1ccc2oc(-c3cc(NC(=O)c4cccc(F)c4)ccc3Cl)nc2c1	0.889 (inactive)	-0.255
CCCCn1c(C2CC(=O)N(c3ccc(CC)cc3)C2)nc2ccccc21 (centres undefined)	0.96 (inactive)	-0.9
Cc1ccccc1Cn1c(CCNC(=O)C(C)(C)C)nc2ccccc21	1.12 (inactive)	1.79

SMILES	normalised signal (fraction of DMSO)	z-score
COc1ccc(OC)c(S(=O)(=O)NCCc2c(C)[nH]c3ccc(C)cc23)c1	0.427 (active)	-0.571
CC1CCN(c2nc3ccc(C(=O)NCCCN4C(C)CCCC4C)cc3s2)CC1 (centres undefined)	1.41 (inactive)	3.88
c1ccc(SCCc2ccc3cc(-c4ccccc4)cn3c2)cc1	0.986 (inactive)	-0.335
O=C(NCCCc1nc2ccccc2n1Cc1ccccc1F)c1ccc(F)cc1	0.957 (inactive)	-1.01
Cc1cc(N2CCCCC2)nc2ccc(NC(=O)CCC(=O)N3CCN(c4ccc(F)cc4)CC3)cc12	1.05 (inactive)	0.868
O=C(Nc1ccc2c(c1)OCO2)c1cnc2ccccn2c1=O	0.987 (inactive)	-0.351
CCC(C)NC(=O)c1ccc2nc(N3CCOCC3)sc2c1 (centres undefined)	1.08 (inactive)	3.28
COc1ccc(-c2[nH]c(-c3ccc(C)cc3)nc2SCC(=O)Nc2ccc(F)cc2)cc1OC	0.756 (inactive)	-11.6
COc1ccccc1N1CCN(C(c2cccs2)C(C)NC(=O)c2ccc3c(c2)OCO3)CC1 (centres undefined)	0.905 (inactive)	-2.32
O=C(NC1CC1)c1ccc2c(c1)NC(=O)c1ccccc1N2	0.861 (inactive)	-2.13
C=CCN(CC=C)S(=O)(=O)c1ccc(C(=O)Nc2nnc(-c3cccs3)o2)cc1	0.877 (inactive)	-3.03
COc1ccc(Nc2cc(C(=O)NC3CC3)c3ccccc3n2)c(OC)c1	0.865 (inactive)	-2.17
CCOC(=O)c1cnc2c(C)cc(C)cc2c1Nc1cccc(OC)c1	1.03 (inactive)	0.43
O=S1(=O)N=C(N2CCCCC2)c2ccccc21	1.07 (inactive)	2
CCN(CC)S(=O)(=O)c1ccc(C(=O)Nc2nnc(-c3cc(OC)cc(OC)c3)o2)cc1	0.885 (inactive)	-1.93
Cc1cccc(CCNC(=O)CCCNS(=O)(=O)c2ccc3c(c2)CCC(=O)N3)c1	1.06 (inactive)	2.11
O=C1c2ccccc2-c2onc3c(N4CCCC4)ccc1c23	0.367 (active)	-9.89
Cc1ccc(C(=O)CN2C3=NCCN3c3ccccc32)cc1	0.994 (inactive)	-0.186
Cc1cccc(N(C)C(=O)C(NS(=O)(=O)c2ccc3c(c2)CCC(=O)N3)c2ccccc2)c1 (centres undefined)	1.06 (inactive)	0.379
CCOc1ccc(-n2ccnc2SCC(=O)Nc2ccccc2F)cc1	0.617 (inactive)	-0.508
CCCCN(C)S(=O)(=O)c1ccc(C(=O)Nc2nnc(C)o2)cc1	0.00344 (active)	-1.32

From PubChem BioAssay AID1224903 (Bradner/Qi Labs at DFCI, 2016)
